Measured values as given in PubChem BioAssay AID504834 (National Center for Advancing Translational Sciences (NCATS), 2011).
The campaign covered roughly 320,000 compounds. About 22,000 (6.9%) were called active. Inconclusive results (about 27%) are left out. This is one part of a sample in which actives are shown more often than they occur. Unmarked numbers belong to inactive results. The call rests on the fitted dose curve; in most records, active means well fitted inhibition curve with a large enough effect; inconclusive means small, poorly fitted or top-dose-only effect, or another doubt; inactive means no such curve, though single readings can be large or run the other way.

Assay: Primary qHTS for delayed death inhibitors of the malarial parasite plastid, 96 hour incubation
Conditions: P. falciparum luciferase reporter growth; series mostly up to 28.7 µM; activity change, negative = inhibition: at the top concentration
How it was run: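 Delayed-death screen, second-generation endpoint: infected erythrocytes, 2% hematocrit, 0.05% parasitemia final; 96 hours at 37 C, 5% CO2; luciferase detection reagent; luminescence decrease equals reduced growth.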
On the % scale 0 is the no-effect control and ±100 the full control effect; potency means the concentration at half of the fitted maximal effect.

In the case of `COc1ccc(CC(=O)Nc2c3c(nn2-c2cccc(Cl)c2)CS(=O)C3)cc1` (stereo unspecified), the Potency is reported as 1.47 µM (active).
With `c1ccc(CCC2=NCCn3cccc32)cc1` the Potency was 14.7 µM (active).
With `COC(=O)c1cn(CC(=O)NCc2cccs2)c2ccccc12` the Potency was 13.1 µM (active).
In the case of `CC(CN1CCC(n2nccc2NC(=O)C2CCCC2)CC1)c1ccccc1` (stereo unspecified), the Potency is reported as 9.28 µM (active).
For `CC(C)=CCCC(C)CN1CCC(n2nccc2NC(=O)c2ccccc2)CC1` (stereo unspecified), the Potency was 14.7 µM (active).
With `CCCOC(=O)c1[nH]c2c(c1C)C(=O)CC(c1cccs1)C2` (stereo unspecified) the Potency was 9.28 µM (active).
With `CCCOC(=O)c1[nH]c2c(c1C)C(=O)CC(c1cc(OC)c(OC)c(OC)c1)C2` (stereo unspecified) the Potency was 11.7 µM (active).
For `CCOC(=O)C1(S(=O)(=O)c2ccc(Cl)cc2)CCN(Cc2ccccc2)CC1`, the Potency was 2.94 µM (active).
In the case of `COCCN1C(=O)C(=O)/C(=C(/O)c2ccc(S(=O)(=O)N3CCCCC3)cc2)C1c1ccc(OC)c(OC)c1` (stereo unspecified), the Potency is reported as 9.28 µM (active).

First: Cc1cccc(CC(=O)Nc2c3c(nn2-c2cccc(Cl)c2)CS(=O)C3)c1 (stereo unspecified)
Second: COc1ccc(-n2nc3c(c2NC(=O)Cc2cccc(C)c2)CS(=O)C3)cc1 (stereo unspecified)
The “activity change, negative = inhibition” value of the first is higher: 37.9% for the first, -26.6% for the second.

Compared with `CC(=O)c1ccc(N2Cc3ccccc3C2)cc1`, `O=C(OCc1ccccc1)c1ccc(O)cc1` is higher in “activity change, negative = inhibition” value: 15.6% for the first, 17.2% for the second.

Going from `COc1ccc(F)cc1S(=O)(=O)N1CCCCC1` to `CC1CCN(S(=O)(=O)c2ccc3c(c2)n(C)c(=O)n3C)CC1`, the “activity change, negative = inhibition” value rises from -25.6% to 39.9%.

Going from `CCc1ccc(S(=O)(=O)Nc2cc3c(cc2N2CCCCC2)n(C)c(=O)c(=O)n3C)cc1` to `CCOc1cc(C2/C(=C(/O)c3ccc(S(=O)(=O)N4CCCCC4)cc3)C(=O)C(=O)N2CCOC)ccc1O` (stereo unspecified), the “activity change, negative = inhibition” value rises from 12.4% to 12.9%.

Going from `CC1CSc2nnc(CCc3ccccc3)n21` (stereo unspecified) to `Cn1c(CCc2ccccc2)nnc1SCC(N)=O`, the “activity change, negative = inhibition” value rises from -5.11% to 0.25%.

Going from `CS(=O)(=O)c1ccc(C(=O)OCC(=O)NNC(=O)COc2ccc(Cl)cc2)cc1` to `COCCNC(=O)c1ccc(S(=O)(=O)c2ccc(Cl)cc2)c(NC(C)=O)c1`, the “activity change, negative = inhibition” value rises from -3.01% to 25.4%.

First: COc1ccc(C(C(=O)NC(C)(C)C)N(Cc2ccc(F)cc2)C(=O)CCC(=O)Nc2cc(C)on2)cc1 (stereo unspecified)
Second: COc1ccc(CN2CCC(n3nccc3NC(=O)CCCc3ccccc3)CC2)cc1C
The “activity change, negative = inhibition” value of the first is higher: 10.8% for the first, -13.8% for the second.

Compared with `Cn1c(SCC(=O)Nc2nccs2)nnc1-c1cccnc1`, `CC(C)Oc1ccc(CN2CCC(n3nccc3NC(=O)c3cccnc3)CC2)cc1` is lower in “activity change, negative = inhibition” value: 1.62% for the first, -17.2% for the second.

Compared with `CCN(CC)C(=O)C(=O)c1cn(CC(=O)NCc2ccc3c(c2)OCO3)c2ccccc12`, `O=C(Cn1cc(C(=O)c2cccs2)c2ccccc21)NCc1cccs1` is higher in “activity change, negative = inhibition” value: 30.1% for the first, 200% for the second.

Compared with `O=C(NCCc1ccccc1)c1ccc2c(c1)N(Cc1ccccc1)CCS2`, `CCOC(=O)C1(S(=O)(=O)c2ccccc2)CCN(Cc2ccccc2)CC1` is lower in “activity change, negative = inhibition” value: 22.6% for the first, -0.502% for the second.

First: CS(=O)(=O)N1CCc2nc(-c3ccccc3)sc2C1
Second: O=C(NNS(=O)(=O)c1ccc(Cl)cc1)C1CCN(Cc2ccccc2)CC1
The “activity change, negative = inhibition” value of the first is higher: 243% for the first, 85.3% for the second.

Compared with `CCOc1cc(C2C(C(=O)c3ccco3)=C(O)C(=O)N2Cc2ccccc2)ccc1O` (stereo unspecified), `COCCN1C(=O)C(=O)/C(=C(/O)c2ccc(S(=O)(=O)N3CCOCC3)cc2)C1c1ccc(OC)c(OC)c1` (stereo unspecified) is lower in “activity change, negative = inhibition” value: 10.9% for the first, -24.2% for the second.

Going from `CCOC(=O)c1cc(Sc2ccccc2N)cc(C(=O)OCC)n1` to `CCOC(=O)C1=C(N)N2C(=O)C(C)SC2=C(C(=O)OCC)C1c1cc(OC)c(OC)c(OC)c1` (stereo unspecified), the “activity change, negative = inhibition” value rises from -16.9% to -1.9%.

Compared with `O=C(Nc1ccnn1C1CCN(C/C=C/c2ccc(F)cc2)CC1)C1CCCC1`, `Cc1nn(C)c(Cl)c1CN1CCC(n2nccc2NC(=O)C2CCCC2)CC1` is lower in “activity change, negative = inhibition” value: 34.7% for the first, 30.4% for the second.

First: CC(=O)N[C@@H](C)C(=O)N1CCC(n2nccc2NC(=O)CCCc2ccccc2)CC1
Second: CN1CCN(c2ccccc2NC(=O)COc2ccc(C3CCCCC3)cc2)CC1
The “activity change, negative = inhibition” value of the first is lower: -4.67% for the first, 32.9% for the second.

Compared with `N#Cc1cccc(OC(=O)c2ccc3c(=O)n4c(nc3c2)CCC4)c1`, `O=C(Nc1cccc(F)c1)NC1CCCc2ccccc21` (stereo unspecified) is lower in “activity change, negative = inhibition” value: 47.2% for the first, -14.7% for the second.

Going from `O=C(NCCNc1ccccc1[N+](=O)[O-])c1ccccc1F` to `N#Cc1nc(-c2cccc3ccccc23)oc1N`, the “activity change, negative = inhibition” value falls from 45.3% to 18.9%.

First: CCCCn1c(N)c(N(CCOC)C(=O)c2cccc(S(=O)(=O)N(C)c3ccccc3)c2)c(=O)[nH]c1=O
Second: CN(C)S(=O)(=O)c1cccc(-c2nn(-c3ccccc3)cc2/C=C2\SC(=S)N(CC(=O)O)C2=O)c1
The “activity change, negative = inhibition” value of the first is higher: -3.71% for the first, -27.3% for the second.

Compared with `CCCCOC(=O)c1[nH]c(C)c(C(=O)OC)c1C`, `COCCOC(=O)c1[nH]c2c(c1C)C(=O)CC(c1ccc(OC)cc1)C2` (stereo unspecified) is higher in “activity change, negative = inhibition” value: -31.2% for the first, 10.5% for the second.

Compared with `Cc1cc(C)c(S(=O)(=O)n2cc(C(C)C(N)C(=O)O)c3ccccc32)c(C)c1` (stereo unspecified), `Cc1cc(NC(=O)Nc2c[nH]c(=O)[nH]c2=O)ccc1Br` is higher in “activity change, negative = inhibition” value: 10.6% for the first, 40.8% for the second.

First: O=C(O)/C=C/c1ccc(OCCCF)cc1
Second: COc1ccc([C@H]2CC(=O)C=C(/C=C/c3ccccc3)C2)cc1
The “activity change, negative = inhibition” value of the first is lower: 18% for the first, 39.1% for the second.
